The values that follow come from PubChem BioAssay.

Structures are written as SMILES. Unmarked numbers belong to inactive results. For some of these results: Potency and affinity values are given separately. Active and inactive are the calls of the source. Unless noted, the rule behind the calls is not given here.

Experiment [1] is described as follows: antimalarial activity against Dd2 strain (AID 2302;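 active = growth inhibition above 50% at the single 2 µM test dose, taken to imply half-maximal potency below 2 µM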;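 note: 0% = DMSO untreated growth and 100% = chloroquine plus artemisinin killed control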). Conditions: P. falciparum Dd2 in RBCs, LDH growth readout, 72 h; at 2 µM; active compounds read high.
Experiment [2] is described as follows: HepG2 cytotoxicity, primary screen, cytotoxicity control for P. falciparum antimalarial project, cell-based, ATP luminescence (AID 2303;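 active = inhibition above 50%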;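 note: 0% = DMSO wells and 100% = digitonin-killed cells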). The note with it: HepG2 viability, 24-48 h, at 10 µM, active compounds read high.
Experiment [3] deals with L-lactate dehydrogenase (Plasmodium falciparum (isolate CDC / Honduras)) (UniProt Q27743). The experiment in a line: PfLDH activity inhibition – cell lysate, 3D7 strain, counter-screen for P. falciparum growth inhibition project (AID 2304).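 Note: 0% = vehicle and 100% = reference inhibitor.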 The note with it: P. falciparum 3D7 crude extract, LDH APAD/NBT absorbance; at 2 µM; active compounds read high.
Chain of L-lactate dehydrogenase (Plasmodium falciparum (isolate CDC / Honduras)) (Q27743 whole entry, looked up): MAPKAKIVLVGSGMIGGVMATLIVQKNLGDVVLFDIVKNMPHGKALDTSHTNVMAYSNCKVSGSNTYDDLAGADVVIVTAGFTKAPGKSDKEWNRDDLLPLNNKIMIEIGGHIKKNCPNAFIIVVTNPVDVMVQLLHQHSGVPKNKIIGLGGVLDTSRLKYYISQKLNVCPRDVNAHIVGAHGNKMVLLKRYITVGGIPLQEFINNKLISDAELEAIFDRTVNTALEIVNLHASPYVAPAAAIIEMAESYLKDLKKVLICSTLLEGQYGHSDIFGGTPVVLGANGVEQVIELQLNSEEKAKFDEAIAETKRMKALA
The nature of experiment [4]: inhibition of 3D7 malaria parasite growth – strain 3D7 (AID 2306).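 Note: 0% = DMSO wells and 100% = chloroquine plus artemisinin control wells.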 The note with it: P. falciparum 3D7 erythrocytic growth, LDH absorbance, 72 h; at 2 µM; active compounds read high.
For experiment [5], the target named is Calcium-dependent protein kinase 1 (Plasmodium falciparum (isolate 3D7)) (UniProt P62344). The experiment can be described thus: PfCDPK1 kinase inhibitors, biochemical, TCAMS library (AID 1159585; cut-off not given, nearly all actives have IC50 up to about 0.98 µM;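 note: inhibitors leave more ATP so luminescence rises with inhibition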). Conditions: recombinant PfCDPK1, Kinase-Glo ATP depletion luminescence. (Kinase-Glo reads ATP consumption through a luciferase reaction.)
Chain of Calcium-dependent protein kinase 1 (Plasmodium falciparum (isolate 3D7)) (P62344 whole entry, looked up): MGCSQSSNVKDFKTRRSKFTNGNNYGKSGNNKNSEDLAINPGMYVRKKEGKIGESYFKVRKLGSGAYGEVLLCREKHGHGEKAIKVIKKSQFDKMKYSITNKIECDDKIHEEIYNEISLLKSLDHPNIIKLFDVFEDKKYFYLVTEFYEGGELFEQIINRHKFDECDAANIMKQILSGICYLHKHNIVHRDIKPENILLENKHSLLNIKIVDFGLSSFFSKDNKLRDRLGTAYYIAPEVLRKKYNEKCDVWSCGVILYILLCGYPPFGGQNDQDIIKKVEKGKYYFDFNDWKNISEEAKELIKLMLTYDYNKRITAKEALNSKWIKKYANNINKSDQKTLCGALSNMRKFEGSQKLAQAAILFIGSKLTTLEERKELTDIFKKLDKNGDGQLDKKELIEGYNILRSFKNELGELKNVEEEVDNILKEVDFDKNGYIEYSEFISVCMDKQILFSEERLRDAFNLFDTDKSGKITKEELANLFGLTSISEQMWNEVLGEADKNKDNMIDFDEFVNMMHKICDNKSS
For experiment [6], the target named is Plasmodium falciparum protein kinase 6 (PK6, PF3D7_1337100) (UniProt Q8IDW1). The experiment can be described thus: PfPK6 kinase inhibitors, biochemical, TCAMS library (AID 1159586). The note with it: recombinant PfPK6, Kinase-Glo ATP depletion luminescence.
Chain of Plasmodium falciparum protein kinase 6 (PK6, PF3D7_1337100) (Q8IDW1 1-305): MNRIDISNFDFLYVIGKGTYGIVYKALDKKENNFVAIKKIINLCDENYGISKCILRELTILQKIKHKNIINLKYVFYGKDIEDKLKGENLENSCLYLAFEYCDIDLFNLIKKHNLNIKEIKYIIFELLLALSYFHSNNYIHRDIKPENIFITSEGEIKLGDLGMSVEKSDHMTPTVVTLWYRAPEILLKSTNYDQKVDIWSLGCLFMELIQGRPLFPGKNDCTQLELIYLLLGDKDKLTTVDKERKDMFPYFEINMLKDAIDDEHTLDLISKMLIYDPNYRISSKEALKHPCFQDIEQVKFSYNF
The target in experiment [7] is Protein kinase 7 (PK7), Plasmodium falciparum 3D7 (PF3D7_0213400) (UniProt Q7YTF7). The experiment in a line: inhibition of Plasmodium PK7 catalytic activity – biochemical, TCAMS antimalarial set, Kinase-Glo luminescence (AID 1159587). The note with it: recombinant PfPK7, Kinase-Glo ATP depletion luminescence.
Chain of Protein kinase 7 (PK7), Plasmodium falciparum 3D7 (PF3D7_0213400) (Q7YTF7 1-343): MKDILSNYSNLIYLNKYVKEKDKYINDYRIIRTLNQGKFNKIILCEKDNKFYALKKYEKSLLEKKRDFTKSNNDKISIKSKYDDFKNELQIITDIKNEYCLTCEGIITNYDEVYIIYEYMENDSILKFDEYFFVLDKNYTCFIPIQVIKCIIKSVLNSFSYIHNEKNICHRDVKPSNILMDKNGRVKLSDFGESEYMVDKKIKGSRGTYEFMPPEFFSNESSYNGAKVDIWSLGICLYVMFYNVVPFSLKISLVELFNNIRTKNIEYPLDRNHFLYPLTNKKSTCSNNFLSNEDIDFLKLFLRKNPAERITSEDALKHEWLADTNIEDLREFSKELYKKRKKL
In experiment [8] the target is Calcium-dependent protein kinase 4 (Plasmodium falciparum (isolate 3D7)) (UniProt Q8IBS5). The experiment in a line: PfCDPK4 kinase inhibitors, biochemical, TCAMS library (AID 1159588; cut-off not given, nearly all actives have IC50 up to about 0.91 µM). Conditions: recombinant PfCDPK4, Kinase-Glo ATP depletion luminescence.
Chain of Calcium-dependent protein kinase 4 (Plasmodium falciparum (isolate 3D7)) (Q8IBS5 whole entry, looked up): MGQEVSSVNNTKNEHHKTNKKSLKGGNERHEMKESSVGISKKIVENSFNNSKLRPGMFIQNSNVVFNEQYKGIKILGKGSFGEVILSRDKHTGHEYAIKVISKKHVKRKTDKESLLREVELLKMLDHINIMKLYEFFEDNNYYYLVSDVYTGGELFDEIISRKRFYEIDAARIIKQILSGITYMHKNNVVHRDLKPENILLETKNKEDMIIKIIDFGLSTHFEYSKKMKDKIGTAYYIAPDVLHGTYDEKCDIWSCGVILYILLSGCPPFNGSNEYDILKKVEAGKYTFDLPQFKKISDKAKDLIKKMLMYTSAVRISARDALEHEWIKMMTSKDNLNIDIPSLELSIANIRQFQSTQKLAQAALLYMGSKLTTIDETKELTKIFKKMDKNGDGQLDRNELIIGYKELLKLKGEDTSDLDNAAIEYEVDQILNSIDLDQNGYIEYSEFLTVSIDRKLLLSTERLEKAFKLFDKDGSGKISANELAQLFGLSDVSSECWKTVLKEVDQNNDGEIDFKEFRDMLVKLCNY

`Cc1cccc2[nH]c(-c3cccc(-c4ccc(CN5CCN(CCO)CC5)cc4)c3)nc12`: the growth inhibition in experiment [1] is 63% (active); in experiment [4] it was 101% (active). In addition, the inhibition (commonly the change of the read-out against control, counted positive when it falls) was 12% in experiment [2] and -4% in experiment [3]. Also, the outcome in experiment [5], in experiment [6], in experiment [7] and in experiment [8] was inactive.

On to `O=C(/C=C/c1ccc(Cl)c(Cl)c1)NC1CCC(CN2CCC(c3coc4ccccc34)CC2)CC1` (stereo not given), for which the results for the growth inhibition in experiment [1] and in experiment [4] were 41% and 102% (active), respectively. The inhibition in experiment [2] was 40%; in experiment [3] it was 3%. In addition, the result in experiment [5], in experiment [6], in experiment [7] and in experiment [8] was inactive.

As to `Cc1c(CNCCCNc2nc3ccccc3[nH]2)sc(C(F)F)c1Br`, the growth inhibition in experiment [1] was 5%; in experiment [4], 102% (active). Besides, the results for the inhibition in experiment [2] and in experiment [3] were 9% and 2%, respectively. In addition, the outcome in experiment [5], in experiment [6], in experiment [7] and in experiment [8] was inactive.

Regarding `COCCN(CCOC)c1ncc(-c2ccsc2)c(-c2nc(C)c(C)s2)n1`, the growth inhibition in experiment [1] was 63% (active); in experiment [4], 96% (active). For the same compound, the figures for the inhibition in experiment [2] and in experiment [3] were 1% and 5%, respectively. Moreover, the result in experiment [5], in experiment [6], in experiment [7] and in experiment [8] was inactive.

Consider `COc1cc(NCCCNCC2c3ccccc3Oc3ccccc32)nc2ccccc12`, for which the growth inhibition is 66% (active) in experiment [1] and 99% (active) in experiment [4]. Moreover, the values for the inhibition in experiment [2] and in experiment [3] were 99% (active) and -9%, respectively. The outcome in experiment [5], in experiment [6], in experiment [7] and in experiment [8] was inactive.

`Cc1cc(C)c(CON2C(N)=NC(N)=NC2(C)C)cc1C`: the growth inhibition in experiment [1] is 93% (active); in experiment [4], 92% (active). For the same compound, the inhibition in experiment [2] is 65% (active); in experiment [3], 2%. For the same compound, the outcome in experiment [5], in experiment [6], in experiment [7] and in experiment [8] was inactive.

With `CS(=O)(=O)c1ccc(-c2cncc(Nc3cccc([N+](=O)[O-])c3)c2)cc1`, the growth inhibition was 70% (active) in experiment [1] and 97% (active) in experiment [4]. For the same compound, the inhibition in experiment [2] was 6%; in experiment [3], -1%. The result in experiment [5], in experiment [6], in experiment [7] and in experiment [8] was inactive.

With `CCOCCCn1c(=N)c(C(=O)NCc2ccc(OC)cc2)cc2c(=O)n3cccc(C)c3nc21`, the results for the growth inhibition in experiment [1] and in experiment [4] were 46% and 99% (active), respectively. Also, the values for the inhibition in experiment [2] and in experiment [3] were 24% and 2%, respectively. Moreover, the outcome in experiment [5], in experiment [6], in experiment [7] and in experiment [8] was inactive.

Consider `CC(C)N1CCC(NC(=O)N2CCCN(c3ncnc4cc(-c5ccc(Cl)cc5)sc34)CC2)CC1`, for which the figures for the growth inhibition in experiment [1] and in experiment [4] were 7% and 81% (active), respectively. Besides, the results for the inhibition in experiment [2] and in experiment [3] were 6% and 7%, respectively. Further, the result in experiment [5], in experiment [6], in experiment [7] and in experiment [8] was inactive.

Turning to `Cc1ccc2oc3cc(-c4nn[nH]n4)ccc3c(=O)c2c1`, the growth inhibition in experiment [1] was 96% (active); in experiment [4], 97% (active). For the same compound, the inhibition in experiment [2] is 2%; in experiment [3] it was -6%. The result in experiment [5], in experiment [6], in experiment [7] and in experiment [8] was inactive.

Consider `CCOC(=O)c1ccc(NC(=O)Nc2cccc(-c3ccc(-c4nc5ccc(C(F)(F)F)cc5[nH]4)cc3)c2)cc1`, for which the results for the growth inhibition in experiment [1] and in experiment [4] were 99% (active) and 101% (active), respectively. The inhibition in experiment [2] was 62% (active); in experiment [3] it was -4%. Also, the outcome in experiment [5], in experiment [6], in experiment [7] and in experiment [8] was inactive.

As for `CNCCNCc1ccc(-c2cccc(-c3nc4ccc(F)cc4[nH]3)c2)cc1`, the values for the growth inhibition in experiment [1] and in experiment [4] were 1% and 93% (active), respectively. For the same compound, the inhibition in experiment [2] was 10%; in experiment [3], -1%. In addition, the result in experiment [5], in experiment [6], in experiment [7] and in experiment [8] was inactive.

As for `FC(F)(F)c1ccc2nc(-c3cccc(-c4cccc(CNCCc5ccncc5)c4)c3)[nH]c2c1`, the growth inhibition was 97% (active) in experiment [1] and 99% (active) in experiment [4]. In addition, the inhibition in experiment [2] is 31%; in experiment [3], -8%. Moreover, the result in experiment [5], in experiment [6], in experiment [7] and in experiment [8] was inactive.

As for `CC(C)(C)c1cc(C(=O)N2CCN(c3ncnc4ccsc34)CC2)n(Cc2ccccc2)n1`, the figures for the growth inhibition in experiment [1] and in experiment [4] were 83% (active) and 95% (active), respectively. The results for the inhibition in experiment [2] and in experiment [3] were 2% and -8%, respectively. The outcome in experiment [5], in experiment [6], in experiment [7] and in experiment [8] was inactive.

Take `O=C(Nc1ccc(NC2=NCCN2)cc1)Nc1ccc(NC2=NCCN2)cc1`: the figures for the growth inhibition in experiment [1] and in experiment [4] were 72% (active) and 88% (active), respectively. Also, the inhibition is -6% in experiment [2] and -1% in experiment [3]. In addition, the result in experiment [5], in experiment [6], in experiment [7] and in experiment [8] was inactive.

Turning to `CCN(CC)CCN(Cc1ccc(-c2ccc(C(F)(F)F)cc2)nc1)C(=O)Cn1cc(Cc2cnn(C)c2)c(=O)n2nc(-c3ccccc3)cc12`, the figures for the growth inhibition in experiment [1] and in experiment [4] were 95% (active) and 97% (active), respectively. Besides, the inhibition in experiment [2] is 35%; in experiment [3], -3%. In addition, the outcome in experiment [5], in experiment [6], in experiment [7] and in experiment [8] was inactive.

Regarding `Clc1ccc2c(NCc3ccc4c(c3)OCO4)ccnc2c1`, the growth inhibition in experiment [1] is 97% (active); in experiment [4] it was 101% (active). For the same compound, the inhibition in experiment [2] was 6%; in experiment [3], 1%. For the same compound, the outcome in experiment [5], in experiment [6], in experiment [7] and in experiment [8] was inactive.

For `CC(C)n1cc(CN2CCCC(C(=O)Nc3cccc(-c4cc5ccccc5[nH]4)c3)C2)cn1` (stereo not given), the results for the growth inhibition in experiment [1] and in experiment [4] were 65% (active) and 96% (active), respectively. Besides, the inhibition was 34% in experiment [2] and -3% in experiment [3]. Moreover, the outcome in experiment [5], in experiment [6], in experiment [7] and in experiment [8] was inactive.

Regarding `O=C(c1ccccc1F)N(Cc1ccc(Cl)cc1)c1ccccn1`, the growth inhibition in experiment [1] was 58% (active); in experiment [4], 84% (active). Moreover, the inhibition is -3% in experiment [2] and 1% in experiment [3]. In addition, the outcome in experiment [5], in experiment [6], in experiment [7] and in experiment [8] was inactive.

As to `CCc1ccc(C2=Nn3c(nnc3-c3cccs3)SC2)cc1`, the growth inhibition is 20% in experiment [1] and 93% (active) in experiment [4]. Moreover, the inhibition in experiment [2] is 9%; in experiment [3], 0%. The result in experiment [5], in experiment [6], in experiment [7] and in experiment [8] was inactive.
